Bioassay records from PubChem.
Rows were chosen to be rich in hits. Some 5.9% of all compounds tested hit in one or more screens of this group.
ABHD5 PLIN5 PPI – inhibitors of human ABHD5-perilipin-5 interaction; AID 602281; Q00G26+Q8WTS1; Split G. princeps luciferase complementation, luminescence, 4 h; inhibition, % at 4 µM; 0.78% of 360,000 active;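 active = inhibition above the mean inhibition across every tested compound plus 3 SD, cut at about 22% in these data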;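 also: 0% = DMSO only wells and the 100% control is not disclosed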
PRMT1 FP inh – blocks human protein arginine methyltransferase 1 | Q99873 | recombinant PRMT1, activity-based probe fluorescence polarization | inhibition, % at 2.79 µM | 1.3% of 370,000 active | AID 652257;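 active = inhibition above about 21% made by adding two undisclosed values, limit read from the data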
rCAG RNA binder – r(CAG) repeat RNA binding; inhibition, % at 3 µM; TO-PRO-1 dye displacement fluorescence; 1.3% of 370,000 active; AID 651821;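 active = inhibition above the plate cutoff, the mean of all test compounds on that plate plus 3 SD, cut at about 35% in these data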;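 also: 0% = DMSO alone and 100% = 100 µM mitoxantrone as full dye displacement; higher means more dye released from RNA so lower well fluorescence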
ALR H2O2 inh – inhibitors of human sulfhydryl oxidase ALR; P55789; purified ALR, DTT oxidation, H2O2 HRP-luminol luminescence; inhibition, % (no concentration beside the values); 3.8% of 290,000 active;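 active = mean replicate inhibition above about 79%, with every replicate also reaching it, limit read from the data; inconclusive = only one of the two criteria met; inactive = mean below limit and not every replicate reaching it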
Target sequence (P55789 whole entry, looked up): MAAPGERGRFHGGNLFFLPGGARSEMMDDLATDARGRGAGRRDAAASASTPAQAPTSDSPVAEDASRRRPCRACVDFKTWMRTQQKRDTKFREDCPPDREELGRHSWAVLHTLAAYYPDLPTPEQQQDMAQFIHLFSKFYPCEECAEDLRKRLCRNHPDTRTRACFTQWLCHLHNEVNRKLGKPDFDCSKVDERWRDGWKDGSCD
Rtt109 Vps75 – inhibitors of Candida albicans Rtt109/Vps75 histone acetyltransferase. Q5AAJ8. purified Rtt109/Vps75, ThioGlo CoA-SH fluorescence, 4 h. inhibition, % at 34.9 µM. 0.16% of 330,000 active;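 active = inhibition of at least 50% in every replicate; inconclusive = best replicate reaches 50% inhibition but some replicates fall short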
Target sequence (Q5AAJ8 whole entry, looked up): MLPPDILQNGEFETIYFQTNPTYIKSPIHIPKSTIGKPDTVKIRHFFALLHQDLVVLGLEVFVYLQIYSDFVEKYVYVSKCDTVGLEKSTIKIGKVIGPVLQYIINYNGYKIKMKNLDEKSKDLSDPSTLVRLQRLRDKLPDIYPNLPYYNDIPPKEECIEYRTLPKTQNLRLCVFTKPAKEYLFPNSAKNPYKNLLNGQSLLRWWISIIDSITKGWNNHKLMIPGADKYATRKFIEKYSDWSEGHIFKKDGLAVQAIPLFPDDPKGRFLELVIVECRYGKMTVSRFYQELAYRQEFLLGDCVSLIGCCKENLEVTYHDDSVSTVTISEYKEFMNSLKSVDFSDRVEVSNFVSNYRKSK
LANA-H2A inh – blocks KSHV LANA binding to histone H2A/H2B; AID 2629; cell-free LANA-H2A/H2B peptide, fluorescence polarization; inhibition, % (concentration not given with the values); Q9QR71; 0.6% of 320,000 active; in the data active = inhibition mostly above about 10%, no sharp cut-off; inactive = mostly below about 6.7%
ABHD5 PLIN5 conf – confirmation of human ABHD5-PLIN5 interaction inhibitors; 67% of 2,200 active; biochemical ABHD5-PLIN5 interaction, luminescence; AID 651612; shares compounds with ABHD5 PLIN5 PPI; inhibition, % at 4 µM; in the data active = inhibition above about 23%;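 also: 0% = DMSO vehicle wells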
HNF4 split-luc – counter-screen for ABHD5-PLIN5 inhibitors: HNF4 split-luciferase; AID 651674; 77% of 2,200 active; HNF4 dimerization, luminescence, biochemical; inhibition, % at 4 µM; shares compounds with ABHD5 PLIN5 PPI;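 active = mean inhibition across replicate wells exceeding the computed hit threshold, cut at about 13% in these data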;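 also: light from luciferase halves that rejoin when HNF4 fusion proteins dimerize; 0% = DMSO only wells and the 100% control is not given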
Numbers without * were called inactive; ? = inconclusive; nt = no result shown.

SMILES | ABHD5 PLIN5 PPI | PRMT1 FP inh | rCAG RNA binder | ALR H2O2 inh | Rtt109 Vps75 | LANA-H2A inh | ABHD5 PLIN5 conf | HNF4 split-luc
COc1cccc(CNC(=O)[C@H]2CCCN2C(=O)[C@H]2CCCN2C(=O)N2CCOCC2)c1 | nt | -3 | 3 | nt | nt | nt | nt | nt
CC(C)(C)N(Cc1ccccc1)C(=O)CN1C(=O)c2ccccc2S1(=O)=O | 6 | 1 | 0 | nt | -1 | 3 | nt | nt
Cc1cc(C)n2nc(CCCCc3nc4nc(C)cc(C)n4n3)nc2n1 | nt | nt | nt | nt | nt | 2 | nt | nt
O=C(NC1CCCCC1)C(c1ccccc1F)n1c(=O)c(-c2ccco2)nc2ccccc21 (stereo not drawn) | 72* | 15 | 31 | nt | nt | nt | 85* | 31*
Cc1c(N=Cc2c(O)n(C)c(=O)c3ccccc23)c(=O)n(-c2ccccc2)n1C | 2 | nt | nt | 2 | 2 | 3 | nt | nt
CCC(=O)Nc1ccc(NC(=S)NC(=O)/C=C/c2ccco2)cc1 | 3 | 8 | 21 | 7 | 2 | 0 | nt | nt
CCCCCCCCN1C(=O)[C@@H](CC(=O)N2CCC(c3ccccc3)CC2)C[C@@]2(C(=O)OC)C1=C[C@H](C1CCCC1)O[C@@H]2C | nt | -3 | 3 | nt | nt | nt | nt | nt
CC1=CC(C)(C)Nc2ccc(OC(=O)c3cccnc3)cc21 | 78* | -1 | -5 | ? | 2 | 0 | 97* | 72*
Cc1ccc(S/C=C\C(=O)c2ccccc2)cc1 | 31* | -3 | 0 | 4 | -13 | 3 | 48* | 33*
CCOC(=O)CCS(=O)(=O)c1nc(-c2ccccc2)cc(C(F)(F)F)n1 | 58* | nt | nt | 87* | 24 | 1 | nt | nt
CSc1nc(-c2ccco2)nn1C(=O)c1ccco1 | -5 | -2 | 1 | 29 | 8 | -5 | nt | nt
CCOc1cc(/C=C/C(=O)c2ccc(OC)c(CN3CCOCC3)c2)cc(Br)c1O | 23* | -2 | 10 | nt | 23 | -10 | 30* | 24*
O=C(/C=C/c1ccccc1O)c1ccc(Cl)cc1 | 58* | -2 | 9 | 52 | nt | 5 | 94* | 75*
Cc1ccccc1-n1c(=O)cc(N2CCN(C(=O)c3ccco3)CC2)[nH]c1=O | 25* | -1 | 1 | -29 | -5 | 11 | 4 | 7
O=Cc1c(Sc2ccccc2)nc2ccccn2c1=O | 11 | -4 | 1 | 98* | 1 | -6 | nt | nt
Nc1cc2sc(-c3ccc(C(=O)O)cc3)nc2cc1Cl | -1 | 3 | 5 | -21 | -5 | 3 | nt | nt
Cc1ccc(CCC(=O)Nc2ccc(Cl)cc2)o1 | -2 | -6 | 0 | 13 | 8 | 4 | nt | nt
O=C(CSc1nc2nc3c(cc2c(=O)n1-c1ccccc1)CCCC3)Nc1cccc2ccccc12 | 2 | 1 | 14 | -11 | 3 | -3 | nt | nt
CC(=O)N(Cc1ccc(Cl)cc1)c1cnccn1 | -9 | -4 | -3 | nt | -2 | 2 | nt | nt
CSc1ccc(/C=C/C(=O)c2ccc(NC(C)=O)cc2)cc1 | 25* | 4 | 9 | 6 | 11 | -1 | 52* | 41*
Cc1cccc(NC(=O)CSc2ncnc3sc4c(c23)CCCC4)c1 | nt | -8 | 6 | nt | nt | nt | nt | nt
Cc1ccc2c(c1)N(CCCC(=O)N(C)Cc1ccccc1Cl)C(=O)CO2 | nt | -2 | -1 | nt | nt | nt | nt | nt
Cc1ccc2nc3c(cc(C(=O)NCc4ccco4)c(=N)n3Cc3ccco3)c(=O)n2c1 | 33* | -1 | 13 | 13 | -1 | 3 | 10 | 29*
CCCCn1c(=NC(=O)c2ccco2)c(C(=O)OCC)cc2c(=O)n3cccc(C)c3nc21 | 37* | 2 | 11 | nt | -50 | -2 | 10 | 14*
O=C(CSc1nnc(-c2ccccc2)n1-c1ccc(Cl)cc1)c1ccc(F)cc1 | nt | -4 | 1 | nt | nt | nt | nt | nt
SMILES | ABHD5 PLIN5 PPI | PRMT1 FP inh | rCAG RNA binder | ALR H2O2 inh | Rtt109 Vps75 | LANA-H2A inh | ABHD5 PLIN5 conf | HNF4 split-luc
CC(C)C(C)NC(=O)CSc1nc2scc(-c3ccco3)c2c(=O)n1-c1ccccc1 (stereo not drawn) | 38* | 5 | 5 | 96* | 6 | 0 | 8 | 15*
Cc1ccc(NC(=O)Nc2nnc(CSCCOc3ccc(Cl)cc3)s2)cc1 | -4 | 5 | 12 | -13 | -8 | -6 | nt | nt
CC(=O)O[C@@H]1CCC[C@@]2(C(=O)N(Cc3ccccc3)c3ccc(-c4c(C)noc4C)cc32)[C@H]1NC(=O)CCc1ccccc1 | nt | 0 | 9 | nt | nt | nt | nt | nt
C=C1C(=O)OC2C=C(CO)C3OC3C3OC3(C)CC(OC(=O)/C(=C/C)COC(C)=O)C12 (stereo not drawn) | 52* | 8 | 1 | nt | -5 | nt | 73* | 82*
CC(=O)C1=C(C)NC(SCC(=O)c2ccc(Cl)c(Cl)c2)=C(C#N)C1c1ccco1 (stereo not drawn) | -1 | 7 | 22 | -32 | -1 | -5 | nt | nt
CC(C)(C)c1ccc(S(=O)(=O)N2CCN(C(=O)C(=O)c3cccc(C(F)(F)F)c3)CC2)cc1 | nt | 4 | 3 | nt | nt | nt | nt | nt
Cc1ccc2cc(/C=C/C(=O)c3ccco3)c(Cl)nc2c1 | 45* | -1 | 3 | 11 | nt | 5 | 96* | 99*
CC(=O)Nc1cccc(C(=O)/C=C/c2ccc(C)cc2)c1 | 49* | 1 | 7 | 49 | -4 | -2 | 87* | 82*
CSCCC(NC(=O)c1ccco1)C(=O)NNC(=O)c1n[nH]c(=O)c2ccccc12 (stereo not drawn) | 66* | -5 | 1 | -6 | -16 | 4 | 4 | 4
O=C1c2cccnc2C(=O)N1C1CCCCC1 | -3 | 3 | -4 | -3 | 11 | 1 | nt | nt
COc1cc(CNCc2ccccn2)ccc1OCc1ccc(Cl)cc1Cl | 25* | 2 | -4 | -15 | 34 | 3 | 7 | 7
C#CCOCCOCCOCCNc1nc(N2CCN(C(=O)CCCCCCCCCCNC(=O)[C@@H](CCC(=O)O)n3cc(CCCCCN)nn3)CC2)nc(N2CCN(C(=O)CCCCCCCCCCNC(=O)[C@H](CO)n3cc(CCCCCN)nn3)CC2)n1 | 36* | nt | nt | -5 | ? | -3 | 9 | 2
Cc1ccc(/C=C/C(=O)Nc2ccc(Oc3ccccc3)cc2)o1 | 24* | 16 | 8 | 19 | -14 | -18 | 10 | 39*
COc1ccccc1C(=O)CSc1n[nH]c(N)n1 | -10 | 4 | 10 | 40 | 1 | 6 | nt | nt
COc1ccccc1CC(=O)Nc1ccc(Cl)cc1C(=O)O | -4 | 0 | 4 | -5 | -3 | 0 | nt | nt
